Data: the supplement of paper PMC6555819

Legend:
Assay in all cases: PBM binding z-score (relative to random genomic background probes); higher = stronger binding; sequences stand for … in GC…GCGATTGACAGCGTAGAATGAAGG
[1] = system: FXR:RXRa (NR concentration 270 nM, RXRa partner concentration 90 nM)
In short: (§1)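 Ligand-free nuclear receptor dimers were applied to custom Agilent 4×180K protein-binding microarrays whose double-stranded probes carried direct-repeat seeds, single-nucleotide variants, half-site ablations and random human genomic background sequences in 34-nt variable regions. Incubation lasted 1 h. Binding z-scores were computed against the random background probes from regression-normalized fluorescence.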

[2] = system: LXRa:RXRa (NR concentration 270 nM, RXRa partner concentration 90 nM)
In short: as §1

[3] = system: LXRa homodimer (NR concentration 270 nM)
In short: as §1

[4] = system: LXRb:RXRa (NR concentration 270 nM, RXRa partner concentration 90 nM)
In short: as §1

[5] = system: LXRb homodimer (NR concentration 270 nM)
In short: as §1

[6] = system: PPARa:RXRa (NR concentration 270 nM, RXRa partner concentration 90 nM)
In short: as §1

[7] = system: PPARg:RXRa (NR concentration 180 nM, RXRa partner concentration 90 nM)
In short: as §1

[8] = system: PPARg:RXRa 270nM:90nM, anti-RXR (NR concentration 270 nM, RXRa partner concentration 90 nM)
In short: as §1

[9] = system: PPARg:RXRa 30nM:10nM, anti-RXR (NR concentration 30 nM, RXRa partner concentration 10 nM)
In short: as §1

[10] = system: PPARg:RXRa 90nM:30nM, anti-RXR (NR concentration 90 nM, RXRa partner concentration 30 nM)
In short: as §1

[11] = system: PPARg:RXRa DBDmut IVT, anti-RXR (DBD mutation: RXRa K156A/R161A, NR concentration 270 nM, RXRa partner concentration 90 nM)
In short: as §1

[12] = system: PPARg:RXRa IVT, anti-PPARg (NR concentration 270 nM, RXRa partner concentration 90 nM)
In short: as §1

[13] = system: PPARg DBDmut:RXRa IVT, anti-PPARg (DBD mutation: PPARg1 K132A/R137A, NR concentration 270 nM, RXRa partner concentration 90 nM)
In short: as §1

[14] = system: PPARg DBDmut IVT, anti-PPARg (DBD mutation: PPARg1 K132A/R137A, NR concentration 270 nM)
In short: as §1

[15] = system: PPARg homodimer (NR concentration 180 nM)
In short: as §1

[16] = system: PXR:RXRa (NR concentration 270 nM, RXRa partner concentration 90 nM)
In short: as §1

[17] = system: PXR homodimer (NR concentration 270 nM)
In short: as §1

[18] = system: RARa:RXR (NR concentration 270 nM, RXRa partner concentration 90 nM)
In short: as §1

[19] = system: RARa homodimer (NR concentration 270 nM)
In short: as §1

[20] = system: RARb:RXRa (NR concentration 270 nM, RXRa partner concentration 90 nM)
In short: as §1

| Sequence | PBM binding z-score [1] | PBM binding z-score [2] | PBM binding z-score [3] | PBM binding z-score [4] | PBM binding z-score [5] | PBM binding z-score [6] | PBM binding z-score [7] | PBM binding z-score [8] | PBM binding z-score [9] | PBM binding z-score [10] | PBM binding z-score [11] | PBM binding z-score [12] | PBM binding z-score [13] | PBM binding z-score [14] | PBM binding z-score [15] | PBM binding z-score [16] | PBM binding z-score [17] | PBM binding z-score [18] | PBM binding z-score [19] | PBM binding z-score [20] |
| --- | --- | --- | --- | --- | --- | --- | --- | --- | --- | --- | --- | --- | --- | --- | --- | --- | --- | --- | --- | --- |
| TCTCGGAGGACACGAAGGTCAGAGCATTCCAGAG | 1.29 | 0.948 | 0.206 | 0.97 | -0.998 | 1.88 | 0.742 | 1.63 | 2.05 | 1.74 | 1.39 | 1.39 | -0.898 | -1.01 | 0.93 | 1.74 | 0.89 | 1.61 | 0.282 | 3.07 |
| TCATATAGGTAATACAGGTGAAAGTTGGCATCTA | 1.53 | 1.59 | 0.587 | 1.49 | 0.359 | 2.79 | 3.47 | 4.06 | 4.44 | 4.48 | 4.09 | 3.7 | 1.17 | 1.27 | 1.53 | 1.23 | 0.642 | 1.77 | 1.84 | 0.87 |
| AGAACGAGGGCACGCTGAGATGATAGCAGAGTAG | 0.695 | 0.423 | -0.425 | 0.0557 | -0.697 | 2.1 | 2.33 | 1.98 | 0.819 | 1.41 | 4.28 | 3.41 | 0.615 | 0.133 | 0.5 | 0.342 | -0.229 | 0.762 | -0.576 | 2.5 |
| CCTACTGCGCCAAAAAGGTCATTGATGCCGATAA | 4.02 | 4.8 | 4.24 | 4.54 | 1.52 | 4.78 | 1.47 | 3.17 | 1.18 | 2.45 | 0.459 | 1.48 | 0.19 | 0.294 | 4.51 | 4.87 | 3.21 | 5.58 | 3.23 | 4.05 |
| CCTCGGAGGACAGATGGTCAGAGCTGTCCGCTTT | -0.143 | -0.35 | -0.187 | -0.927 | -0.896 | -0.597 | -0.644 | -0.669 | -1.17 | -0.907 | -0.386 | -0.558 | -1 | -1.4 | 0.238 | -0.384 | -0.503 | -0.309 | -0.685 | 0.479 |
| ATATGTAGGTTAGCTGTGGTCATTCAGACTAGGC | 0.89 | 1.93 | 0.212 | 0.643 | 0.0822 | 2.29 | 3.3 | 2.79 | 0.838 | 1.89 | 6.97 | 6.07 | 2.72 | 2.03 | 1.37 | 1.3 | 0.0563 | 1.3 | 0.467 | 1.2 |
| ATACCAAGGTGACCGTGAGGTCGTTGATACTAAC | 3.38 | 2.05 | 0.765 | 2.02 | -0.023 | 2.4 | 1.44 | 1.39 | 0.228 | 0.726 | 1.21 | 2.77 | 0.39 | 0.266 | 1.4 | 3.8 | 1.45 | 3.05 | 0.22 | 2.46 |
| ACTGGCAGGCCAAGTTTGGGTCACTCAAACAAAG | 0.314 | 0.00721 | -0.384 | 0.727 | -0.59 | 1.36 | -0.374 | -0.085 | -0.662 | -0.496 | -0.444 | 0.61 | -1.01 | -1.29 | 0.0864 | 0.677 | -0.347 | 1.4 | -0.396 | 1.74 |
| GCTAGTTGGCCAGTAAAAGGTCACACACCGGTCG | 2.93 | 4.16 | 3.87 | 4.02 | 0.221 | 4.29 | 1.91 | 3.48 | 1.25 | 2.46 | 0.354 | 1.78 | -0.104 | -0.574 | 3.08 | 4.62 | 0.59 | 5.25 | 0.379 | 4.07 |
| GCTTGTAGGTCAAGGTTAAGAAAGACTAAGCTAA | 5.3 | 4.01 | 0.371 | 3.16 | 0.186 | 5.37 | 9.1 | 7.63 | 6.21 | 7.79 | 7.82 | 8 | 2.05 | 1.01 | 1.99 | 2.52 | 0.226 | 3.43 | 1.18 | 4.32 |
| GCGACTGGGGCATCAGCAGGTTACTATAACTTAA | 0.0216 | -0.0377 | -0.448 | 0.689 | -0.343 | 1.27 | 0.884 | 1.05 | -0.238 | 0.594 | 4.13 | 3.05 | -0.371 | -0.562 | -0.0326 | -0.0216 | -0.178 | 0.369 | -0.337 | 0.825 |
| TAGCCTAGGTCATTCATGGGCCAGTATAGAAAGC | 4.38 | 3.5 | 0.512 | 2.34 | 0.48 | 3.38 | 2.02 | 2.1 | 0.373 | 1.1 | 1.41 | 2.53 | 0.271 | 0.314 | 1.08 | 1.66 | -0.168 | 2.61 | -0.242 | 3.66 |
| CAAACTAGGTCAAATGTCAAAGTCGAGCCAACCA | 5.99 | 4.61 | 1.45 | 3.78 | 1.49 | 6.77 | 11.8 | 9.72 | 9.92 | 10.8 | 8.77 | 8.6 | 1.94 | 1.58 | 2.71 | 3.16 | 0.325 | 4.96 | 1.02 | 4.26 |
| ATAGGTAGGTTATCGGGTCATTCAGTTTGCGCAT | 3.2 | 3.22 | 1.93 | 3.17 | 1.52 | 3.82 | 4.18 | 4.48 | 1.91 | 3.81 | 4.9 | 5.09 | 1.49 | 1.46 | 2.74 | 3.9 | 7.44 | 3.76 | 2.57 | 2.62 |
